What was measured:
Assay in all cases: DAPPL (digital affinity profiling via proximity ligation, sequencing); 10 mM Tris-HCl pH 7.5, 50 mM NaCl, 1 mM DTT, 4% glycerol, room temperature, 30 min; GST-TFs on glutathione beads, 16-mer random dsDNA library, 0.1% formaldehyde crosslink after washing; high values mean tight binding
Conditions in all cases: protein: recombinant; tags: N-terminal GST; dsDNA, one strand shown
SPIC = biological target: T1, SPIC (Homo sapiens, UniProt Q8N5J4 1-248)
T1 sequence: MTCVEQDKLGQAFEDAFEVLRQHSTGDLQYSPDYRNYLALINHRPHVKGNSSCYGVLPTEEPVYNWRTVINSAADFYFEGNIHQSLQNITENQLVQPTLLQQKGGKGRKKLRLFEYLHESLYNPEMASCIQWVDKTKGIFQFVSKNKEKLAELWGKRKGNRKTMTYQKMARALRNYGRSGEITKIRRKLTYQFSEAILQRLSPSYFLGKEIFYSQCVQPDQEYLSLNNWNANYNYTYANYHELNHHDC
Method in brief: (§1)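 Pools were built from human transcription factors expressed in yeast as GST fusions, captured on glutathione beads and DNA-barcoded, along with a tag-only sample. Incubation with 200 nmole of a 16-mer random double-stranded DNA library lasted 30 min at room temperature in Tris/NaCl/DTT/glycerol buffer, and was followed by washing, 0.1% formaldehyde crosslinking, proximity ligation, PCR amplification and Illumina NextSeq500 sequencing. Binding signal is the quotient of each hexamer's read frequency for a factor and its frequency for the tag-only sample.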

ETV3L = biological target: T2, ETV3L (Homo sapiens, UniProt Q6ZN32 1-361)
T2 sequence: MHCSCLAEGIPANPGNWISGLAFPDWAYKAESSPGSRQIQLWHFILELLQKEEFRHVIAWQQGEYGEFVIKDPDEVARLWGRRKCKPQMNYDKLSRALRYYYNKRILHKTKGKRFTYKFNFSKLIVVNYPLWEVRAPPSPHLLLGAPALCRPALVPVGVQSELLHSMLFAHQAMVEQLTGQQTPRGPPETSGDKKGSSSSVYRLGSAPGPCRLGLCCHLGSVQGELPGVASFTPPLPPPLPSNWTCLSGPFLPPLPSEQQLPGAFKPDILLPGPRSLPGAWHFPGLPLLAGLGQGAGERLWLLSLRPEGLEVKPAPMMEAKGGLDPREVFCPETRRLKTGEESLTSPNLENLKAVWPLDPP
Method in brief: as §1

ELK1 = biological target: T3, ELK1 (Homo sapiens, UniProt P19419 1-428)
T3 sequence: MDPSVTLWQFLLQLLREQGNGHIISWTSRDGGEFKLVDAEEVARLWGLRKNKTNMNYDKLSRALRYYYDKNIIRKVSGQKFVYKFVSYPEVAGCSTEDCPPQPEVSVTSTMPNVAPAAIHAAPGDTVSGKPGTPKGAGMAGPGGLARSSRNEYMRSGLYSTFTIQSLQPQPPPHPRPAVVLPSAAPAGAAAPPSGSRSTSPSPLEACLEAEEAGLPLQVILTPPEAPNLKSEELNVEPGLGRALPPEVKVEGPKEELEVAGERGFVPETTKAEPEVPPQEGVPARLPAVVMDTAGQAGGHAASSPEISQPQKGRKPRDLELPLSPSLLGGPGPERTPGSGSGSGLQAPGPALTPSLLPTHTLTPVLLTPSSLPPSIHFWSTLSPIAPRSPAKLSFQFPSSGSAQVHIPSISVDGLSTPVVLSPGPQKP
Method in brief: as §1

GABPA = biological target: T4, GABPA (Homo sapiens, UniProt Q06546 1-454)
T4 sequence: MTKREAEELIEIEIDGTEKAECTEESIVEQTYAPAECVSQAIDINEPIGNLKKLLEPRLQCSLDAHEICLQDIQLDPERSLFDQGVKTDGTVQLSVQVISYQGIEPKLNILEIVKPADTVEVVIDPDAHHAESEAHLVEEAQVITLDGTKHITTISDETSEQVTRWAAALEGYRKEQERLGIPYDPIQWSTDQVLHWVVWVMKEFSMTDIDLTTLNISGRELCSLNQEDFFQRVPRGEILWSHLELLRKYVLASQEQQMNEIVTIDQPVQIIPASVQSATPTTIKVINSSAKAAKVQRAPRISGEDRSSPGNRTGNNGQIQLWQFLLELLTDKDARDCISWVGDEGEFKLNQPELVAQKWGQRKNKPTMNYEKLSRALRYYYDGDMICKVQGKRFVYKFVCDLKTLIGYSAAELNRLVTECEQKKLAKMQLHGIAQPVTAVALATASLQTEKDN
Method in brief: as §1

ELF1 = ELF1 (Homo sapiens, UniProt P32519 1-619)
Method in brief: as §1

EHF = biological target: T5, EHF (Homo sapiens, UniProt Q9NZC4 1-300)
T5 sequence: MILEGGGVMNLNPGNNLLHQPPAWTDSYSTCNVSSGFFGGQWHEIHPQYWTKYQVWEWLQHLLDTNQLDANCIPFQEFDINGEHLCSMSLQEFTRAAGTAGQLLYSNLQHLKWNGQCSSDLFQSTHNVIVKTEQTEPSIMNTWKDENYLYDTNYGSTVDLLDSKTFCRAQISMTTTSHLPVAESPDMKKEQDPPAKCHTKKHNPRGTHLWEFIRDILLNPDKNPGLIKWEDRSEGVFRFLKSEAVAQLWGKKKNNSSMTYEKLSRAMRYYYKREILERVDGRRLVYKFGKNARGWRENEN
Method in brief: as §1

SPI1 = SPI1 (Homo sapiens, UniProt P17947 1-270)
Method in brief: as §1

ELK4 = biological target: T6, ELK4 (Homo sapiens, UniProt P28324-2 1-405)
T6 sequence: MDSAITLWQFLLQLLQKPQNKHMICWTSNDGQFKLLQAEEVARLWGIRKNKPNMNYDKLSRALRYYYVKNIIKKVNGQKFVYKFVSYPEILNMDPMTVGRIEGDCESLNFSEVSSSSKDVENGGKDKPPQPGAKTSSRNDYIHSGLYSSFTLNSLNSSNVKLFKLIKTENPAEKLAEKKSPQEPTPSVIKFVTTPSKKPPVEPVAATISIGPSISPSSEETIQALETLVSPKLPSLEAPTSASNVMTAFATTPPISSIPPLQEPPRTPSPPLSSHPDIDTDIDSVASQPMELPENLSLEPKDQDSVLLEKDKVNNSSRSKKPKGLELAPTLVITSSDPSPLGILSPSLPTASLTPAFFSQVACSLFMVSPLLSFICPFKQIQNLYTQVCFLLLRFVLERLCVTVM
Method in brief: as §1

ETV2 = biological target: T7, ETV2 (Homo sapiens, UniProt O00321 1-342)
T7 sequence: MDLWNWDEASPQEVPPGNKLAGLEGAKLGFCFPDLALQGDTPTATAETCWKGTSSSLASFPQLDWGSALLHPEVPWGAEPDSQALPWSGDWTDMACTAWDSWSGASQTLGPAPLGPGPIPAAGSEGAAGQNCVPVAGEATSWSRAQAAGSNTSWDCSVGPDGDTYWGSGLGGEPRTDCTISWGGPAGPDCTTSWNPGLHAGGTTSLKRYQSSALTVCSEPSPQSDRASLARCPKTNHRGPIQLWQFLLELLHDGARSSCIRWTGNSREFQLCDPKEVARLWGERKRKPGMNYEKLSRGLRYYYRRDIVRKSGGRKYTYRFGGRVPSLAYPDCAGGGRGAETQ
Method in brief: as §1

ELF3 = biological target: T8, ELF3 (Homo sapiens, UniProt P78545 1-371)
T8 sequence: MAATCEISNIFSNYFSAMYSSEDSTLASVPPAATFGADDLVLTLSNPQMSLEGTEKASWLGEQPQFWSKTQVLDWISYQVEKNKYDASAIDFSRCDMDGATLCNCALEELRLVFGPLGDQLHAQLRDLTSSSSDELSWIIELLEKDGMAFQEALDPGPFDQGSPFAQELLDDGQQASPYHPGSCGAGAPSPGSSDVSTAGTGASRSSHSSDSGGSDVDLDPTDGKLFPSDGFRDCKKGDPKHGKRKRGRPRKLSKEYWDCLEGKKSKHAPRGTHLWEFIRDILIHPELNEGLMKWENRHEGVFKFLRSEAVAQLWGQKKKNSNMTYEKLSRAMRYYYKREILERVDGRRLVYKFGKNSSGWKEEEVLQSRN
Method in brief: as §1

CRX = CRX (Homo sapiens, UniProt O43186 1-299)
Method in brief: as §1

ETV1 = ETV1 (Homo sapiens, UniProt P50549 1-477)
Method in brief: as §1

ETS2 = biological target: T9, ETS2 (Homo sapiens, UniProt P15036 1-469)
T9 sequence: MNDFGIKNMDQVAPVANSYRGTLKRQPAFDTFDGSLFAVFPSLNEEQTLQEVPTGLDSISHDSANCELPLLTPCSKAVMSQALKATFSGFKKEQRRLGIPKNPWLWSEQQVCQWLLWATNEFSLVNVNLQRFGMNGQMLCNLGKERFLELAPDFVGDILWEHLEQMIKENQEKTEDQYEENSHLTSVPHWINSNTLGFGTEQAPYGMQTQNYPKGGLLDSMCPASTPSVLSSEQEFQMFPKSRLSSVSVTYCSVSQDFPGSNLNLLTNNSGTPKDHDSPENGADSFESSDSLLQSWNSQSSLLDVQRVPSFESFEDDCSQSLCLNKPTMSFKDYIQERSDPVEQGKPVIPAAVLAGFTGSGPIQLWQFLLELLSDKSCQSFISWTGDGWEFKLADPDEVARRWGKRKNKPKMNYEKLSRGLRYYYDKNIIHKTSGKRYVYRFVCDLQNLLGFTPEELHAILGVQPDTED
Method in brief: as §1

ETV7 = biological target: T10, ETV7 (Homo sapiens, UniProt Q9Y603 1-341)
T10 sequence: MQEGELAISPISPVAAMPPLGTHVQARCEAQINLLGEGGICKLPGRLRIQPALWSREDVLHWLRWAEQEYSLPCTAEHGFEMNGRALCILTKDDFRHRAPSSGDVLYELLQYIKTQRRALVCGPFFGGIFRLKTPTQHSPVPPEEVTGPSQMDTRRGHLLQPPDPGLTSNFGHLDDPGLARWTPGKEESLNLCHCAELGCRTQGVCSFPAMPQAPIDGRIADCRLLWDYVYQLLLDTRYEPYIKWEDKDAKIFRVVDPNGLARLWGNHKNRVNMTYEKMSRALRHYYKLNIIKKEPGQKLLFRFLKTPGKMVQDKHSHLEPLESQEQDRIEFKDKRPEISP
Method in brief: as §1

ELF5 = biological target: T11, ELF5 (Homo sapiens, UniProt Q9UKW6-2 1-255)
T11 sequence: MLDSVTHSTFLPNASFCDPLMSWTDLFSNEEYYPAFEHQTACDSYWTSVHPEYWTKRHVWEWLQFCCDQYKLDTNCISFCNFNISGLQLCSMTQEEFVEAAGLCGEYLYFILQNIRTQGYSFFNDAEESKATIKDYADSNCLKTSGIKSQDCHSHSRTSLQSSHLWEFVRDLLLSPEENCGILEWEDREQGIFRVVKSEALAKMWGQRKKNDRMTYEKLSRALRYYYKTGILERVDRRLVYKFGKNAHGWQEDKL
Method in brief: as §1

ETV6 = ETV6 (Homo sapiens, UniProt P41212 1-452)
Method in brief: as §1

ELF1, sequence (P32519 whole entry): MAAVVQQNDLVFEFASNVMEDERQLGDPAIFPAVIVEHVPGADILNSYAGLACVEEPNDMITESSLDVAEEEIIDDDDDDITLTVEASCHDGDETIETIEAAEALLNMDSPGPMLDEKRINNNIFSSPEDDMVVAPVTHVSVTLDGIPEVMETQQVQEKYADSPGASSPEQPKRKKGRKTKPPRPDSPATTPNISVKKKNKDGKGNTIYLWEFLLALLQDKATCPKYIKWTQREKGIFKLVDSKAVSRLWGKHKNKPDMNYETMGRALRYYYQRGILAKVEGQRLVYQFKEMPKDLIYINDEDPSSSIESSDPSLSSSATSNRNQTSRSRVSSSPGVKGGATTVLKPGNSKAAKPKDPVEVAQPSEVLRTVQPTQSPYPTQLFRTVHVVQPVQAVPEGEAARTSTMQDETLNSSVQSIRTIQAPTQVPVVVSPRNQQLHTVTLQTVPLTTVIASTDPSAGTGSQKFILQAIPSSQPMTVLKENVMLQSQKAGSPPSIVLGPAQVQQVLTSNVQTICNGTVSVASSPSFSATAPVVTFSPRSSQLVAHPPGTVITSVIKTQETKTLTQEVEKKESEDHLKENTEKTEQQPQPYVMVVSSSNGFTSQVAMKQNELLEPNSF
CRX, sequence (O43186 whole entry): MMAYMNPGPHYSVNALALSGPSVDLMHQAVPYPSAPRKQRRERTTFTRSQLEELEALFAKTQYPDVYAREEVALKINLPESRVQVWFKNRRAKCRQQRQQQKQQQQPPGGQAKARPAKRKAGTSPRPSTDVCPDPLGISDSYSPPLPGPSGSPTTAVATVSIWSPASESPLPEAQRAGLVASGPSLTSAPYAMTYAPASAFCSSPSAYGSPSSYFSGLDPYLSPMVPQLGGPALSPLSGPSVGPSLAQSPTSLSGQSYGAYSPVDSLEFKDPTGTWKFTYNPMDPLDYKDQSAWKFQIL
ETV6, sequence (P41212 whole entry): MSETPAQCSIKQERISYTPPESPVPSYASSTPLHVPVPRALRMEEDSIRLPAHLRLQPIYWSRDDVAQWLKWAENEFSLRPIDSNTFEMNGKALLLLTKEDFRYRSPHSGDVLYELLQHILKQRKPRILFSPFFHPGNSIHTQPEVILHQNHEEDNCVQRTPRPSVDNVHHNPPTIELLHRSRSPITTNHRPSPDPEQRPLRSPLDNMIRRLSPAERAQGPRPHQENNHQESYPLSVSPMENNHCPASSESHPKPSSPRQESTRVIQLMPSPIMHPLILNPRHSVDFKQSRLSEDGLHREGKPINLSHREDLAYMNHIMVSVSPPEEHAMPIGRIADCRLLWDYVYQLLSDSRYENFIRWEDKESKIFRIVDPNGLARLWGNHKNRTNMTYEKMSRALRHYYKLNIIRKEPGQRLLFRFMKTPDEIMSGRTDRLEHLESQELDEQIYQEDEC
ETV1, sequence (P50549 whole entry): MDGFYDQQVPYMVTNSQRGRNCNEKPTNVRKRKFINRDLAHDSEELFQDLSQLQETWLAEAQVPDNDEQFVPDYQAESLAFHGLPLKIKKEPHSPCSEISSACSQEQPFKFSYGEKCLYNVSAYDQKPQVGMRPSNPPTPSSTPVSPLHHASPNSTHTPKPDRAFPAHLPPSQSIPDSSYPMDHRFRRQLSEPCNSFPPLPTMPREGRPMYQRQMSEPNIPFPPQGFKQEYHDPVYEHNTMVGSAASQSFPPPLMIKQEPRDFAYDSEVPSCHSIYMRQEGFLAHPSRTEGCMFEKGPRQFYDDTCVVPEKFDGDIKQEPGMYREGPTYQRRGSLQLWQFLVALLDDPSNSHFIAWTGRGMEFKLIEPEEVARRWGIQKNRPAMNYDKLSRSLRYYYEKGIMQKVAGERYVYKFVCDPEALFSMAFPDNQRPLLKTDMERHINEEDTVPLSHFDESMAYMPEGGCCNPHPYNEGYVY

Row | Sequence | binding signal (SPIC) | binding signal (ETV3L) | binding signal (ELK1) | binding signal (GABPA) | binding signal (ELF1) | binding signal (EHF) | binding signal (SPI1) | binding signal (ELK4) | binding signal (ETV2) | binding signal (ELF3) | binding signal (CRX) | binding signal (ETV1) | binding signal (ETS2) | binding signal (ETV7) | binding signal (ELF5) | binding signal (ETV6)
1 | GCCATC | 1.17 fold enrichment (6-mer frequency, TF over GST control) | 1.03 fold enrichment (6-mer frequency, TF over GST control) |  |  |  |  |  |  |  |  |  |  |  |  |  | 
2 | CAAAAG |  |  | 1.02 fold enrichment (6-mer frequency, TF over GST control) | 1.04 fold enrichment (6-mer frequency, TF over GST control) | 1.01 fold enrichment (6-mer frequency, TF over GST control) | 1 fold enrichment (6-mer frequency, TF over GST control) | 1.08 fold enrichment (6-mer frequency, TF over GST control) | 1.05 fold enrichment (6-mer frequency, TF over GST control) | 1.05 fold enrichment (6-mer frequency, TF over GST control) | 1.06 fold enrichment (6-mer frequency, TF over GST control) | 1.02 fold enrichment (6-mer frequency, TF over GST control) | 1 fold enrichment (6-mer frequency, TF over GST control) | 1.04 fold enrichment (6-mer frequency, TF over GST control) | 1 fold enrichment (6-mer frequency, TF over GST control) | 1 fold enrichment (6-mer frequency, TF over GST control) | 1.01 fold enrichment (6-mer frequency, TF over GST control)
